From PubChem BioAssay (EPA / NIEHS) come the findings set out here.

Experiment [1] deals with rat Thyrotropin Releasing Hormone Receptor (TRH), Trhr (gene 25570) (UniProt Q01717). Nature of the experiment: NVS_GPCR_rTRH: NovaScreen (NVS) G Protein-Coupled Receptor Assay for rat Thyrotropin Releasing Hormone Receptor (TRH) (AID 2283329).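 Note: hit means lower bound tracer signal versus DMSO baseline.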 In outline: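 Cell-free radioligand binding on rat forebrain membranes; bound tracer measured by filter-based scintillation counting 4 hours after dosing. Loss of signal versus DMSO baseline indicates displacement; primary screen at 25 uM in duplicate, actives then run in concentration series.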

In experiment [2] the target is rat Glutamate, AMPA Site (AMPA), Gria1 (gene 50592) (UniProt P19490). Kind of experiment: NVS_LGIC_rAMPA: NovaScreen (NVS) Ligand-Gated Ion Channel Assay for rat Glutamate, AMPA Site (AMPA) (AID 2283324). In outline:
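Rat forebrain membranes; radioligand binding read 1 h after dosing by filtration and scintillation counting. Duplicate single-point screen at 25 uM, then concentration-response to 50 uM for threshold hits (e.g. 30% inhibition); loss of signal vs DMSO.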

The target in experiment [3] is rat Glutamate, NMDA Agonist Site (GluNMDA), Grin1 (gene 24408) (UniProt P35439). Nature of the experiment: NVS_LGIC_rGluNMDA_Agonist: NovaScreen (NVS) Ligand-Gated Ion Channel Assay for rat Glutamate, NMDA Agonist Site (GluNMDA) (AID 2283327). The protocol:
NVS_LGIC_rGluNMDA_Agonist is a biochemical, single-readout assay that uses extracted gene-proteins from Rat forebrain membranes in a tissue-based cell-free assay. Measurements were taken 1 hour after chemical dosing in a 48-well plate.NVS_LGIC_rGluNMDA_Agonist is one of one assay component(s) measured or calculated from the NVS_LGIC_rGluNMDA_Agonist assay. It is designed to make measurements of radioligand binding, a form of binding reporter, as detected with scintillation counting signals by Filter-based radiodetection technology.Data from the assay component NVS_LGIC_rGluNMDA_Agonist was analyzed into 1 assay endpoint. This assay endpoint, NVS_LGIC_rGluNMDA_Agonist, was analyzed in the positive analysis fitting direction relative to DMSO as the negative control and baseline of activity. Using a type of binding reporter, gain-of-signal activity can be used to understand changes in the binding as they relate to the gene Grin1. Furthermore, this assay endpoint can be referred to as a primary readout, because the performed assay has only produced 1 assay endpoint. To generalize the intended target to other relatable targets, this assay endpoint is annotated to the ion channel intended target family, where the subfamily is ligand-gated ion channel. […]

For experiment [4], the target named is human Peripheral-type Benzodiazepine Receptor (PBR), TSPO (gene 706) (UniProt P30536). Kind of experiment: NVS_MP_hPBR: NovaScreen (NVS) Membrane Protein Assay for human Peripheral-type Benzodiazepine Receptor (PBR) (AID 2283331).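 Note: hits reduce radioligand binding relative to DMSO baseline.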 A digest of the protocol: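 Human colonic cell membranes were incubated with test chemical for 1 hour; radioligand binding was measured by filter-based scintillation counting. Primary screen ran in duplicate at 25 uM, with actives followed in concentration series; loss of signal versus DMSO baseline.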

Experiment [5] addresses human Serotonin, 5-Hydroxytryptamine Receptor 3 (5HT3), HTR3A (gene 3359) (UniProt P46098). Nature of the experiment: NVS_LGIC_h5HT3: NovaScreen (NVS) Ligand-Gated Ion Channel Assay for human Serotonin, 5-Hydroxytryptamine Receptor 3 (5HT3) (AID 2283325). In outline:
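Radioligand displacement binding to human 5-HT3 from HEK293 membranes, read by filter-based scintillation counting after 1 h. Screen at 25 uM in duplicate; chemicals passing threshold were retested in concentration-response up to 50 uM.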

Experiment [6] addresses human Androgen Receptor (AR), AR (gene 367) (UniProt P10275). Kind of experiment: NVS_NR_hAR: NovaScreen (NVS) Nuclear Receptor Binding Assay for human Androgen Receptor (AR) (AID 2283332). In outline: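 Actives from a duplicate 25 uM single-point screen went on to concentration series. Read-out after 20 h was scintillation counting of displaced radioligand in LnCAP extract, with DMSO as baseline.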

Experiment [7] concerns the target rat Gamma-Aminobutyric Acid Type A Receptor, Non-Selective (GABAR-NonSelective), Gabra1 (gene 29705) (UniProt P62813). Nature of the experiment: NVS_LGIC_rGABAR_NonSelective: NovaScreen (NVS) Ligand-Gated Ion Channel Assay for rat Gamma-Aminobutyric Acid Type A Receptor, Non-Selective (GABAR-NonSelective) (AID 2283326). A digest of the protocol: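 Radioligand displacement on rat whole-brain extract, 1 h, filter scintillation readout; signal loss fitted versus DMSO. Primary screen in duplicate at 25 uM; hits (e.g. ≥30% inhibition) retested in concentration-response up to 50 uM.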

For experiment [8], the target named is Voltage-gated inwardly rectifying potassium channel KCNH2 (Homo sapiens) (UniProt Q12809). Kind of experiment: NVS_IC_hKhERGCh: NovaScreen (NVS) Ion Channel Assay for human Potassium Channel ERG (KhERGCh) (AID 2283333). In outline: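 Cell-free radioligand competition binding on hERG protein extracted from CHO cells, read by filter-based scintillation counting 0.75 h after dosing. Primary screen at 25 uM in duplicate, actives followed in concentration series. Signal loss fitted versus DMSO.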

Experiment [9] deals with rat Oxytocin Receptor (OXT), Oxtr (gene 25342) (UniProt P70536). Kind of experiment: NVS_GPCR_rOXT: NovaScreen (NVS) G Protein-Coupled Receptor Assay for rat Oxytocin Receptor (OXT) (AID 2283330). A digest of the protocol: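 Radioligand displacement on rat uterine membranes, 1 h incubation, filter-based scintillation counting. Chemicals were screened in duplicate at 25 uM, and those passing threshold were retested in concentration-response up to 50 uM. Loss of binding was fitted versus DMSO.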

Experiment [10] deals with Glutamate receptor ionotropic, kainate 1 (Rattus norvegicus) (UniProt P22756). Nature of the experiment: NVS_IC_rKAR: NovaScreen (NVS) Ion Channel Assay for rat Kainic Acid Receptors (KAR) (AID 2283334; active = hit-call score of the fitted dose curve at least 0.9, where 1 is the maximum; inactive = score below 0.9). In outline:
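Radioligand displacement binding using rat forebrain membranes, 1 h incubation, filter-based scintillation counting. Screened in duplicate at 25 uM, with actives retested in concentration-response up to 50 uM; fitted against DMSO.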

SMILES strings stand for the structures. Inconclusive results are not listed. Where a structure was tested more than once in an assay, its records may differ in their call. The source made the active and inactive calls. Rule for the calls, unless noted: active = hit-call score of the fitted dose curve at least 0.9, where 1 is the maximum; inconclusive = response in the unintended direction; inactive = score below 0.9.

By AC50 is commonly meant the concentration at which the activity in the assay is half-maximal.

human Peripheral-type Benzodiazepine Receptor (PBR), TSPO (gene 706), sequence (P30536 whole entry, looked up): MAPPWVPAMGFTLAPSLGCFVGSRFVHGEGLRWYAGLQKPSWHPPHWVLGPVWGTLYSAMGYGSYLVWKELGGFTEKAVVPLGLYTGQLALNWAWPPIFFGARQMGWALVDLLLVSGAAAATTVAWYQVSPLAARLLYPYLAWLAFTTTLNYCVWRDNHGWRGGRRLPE
Voltage-gated inwardly rectifying potassium channel KCNH2 (Homo sapiens), sequence (Q12809 whole entry, looked up): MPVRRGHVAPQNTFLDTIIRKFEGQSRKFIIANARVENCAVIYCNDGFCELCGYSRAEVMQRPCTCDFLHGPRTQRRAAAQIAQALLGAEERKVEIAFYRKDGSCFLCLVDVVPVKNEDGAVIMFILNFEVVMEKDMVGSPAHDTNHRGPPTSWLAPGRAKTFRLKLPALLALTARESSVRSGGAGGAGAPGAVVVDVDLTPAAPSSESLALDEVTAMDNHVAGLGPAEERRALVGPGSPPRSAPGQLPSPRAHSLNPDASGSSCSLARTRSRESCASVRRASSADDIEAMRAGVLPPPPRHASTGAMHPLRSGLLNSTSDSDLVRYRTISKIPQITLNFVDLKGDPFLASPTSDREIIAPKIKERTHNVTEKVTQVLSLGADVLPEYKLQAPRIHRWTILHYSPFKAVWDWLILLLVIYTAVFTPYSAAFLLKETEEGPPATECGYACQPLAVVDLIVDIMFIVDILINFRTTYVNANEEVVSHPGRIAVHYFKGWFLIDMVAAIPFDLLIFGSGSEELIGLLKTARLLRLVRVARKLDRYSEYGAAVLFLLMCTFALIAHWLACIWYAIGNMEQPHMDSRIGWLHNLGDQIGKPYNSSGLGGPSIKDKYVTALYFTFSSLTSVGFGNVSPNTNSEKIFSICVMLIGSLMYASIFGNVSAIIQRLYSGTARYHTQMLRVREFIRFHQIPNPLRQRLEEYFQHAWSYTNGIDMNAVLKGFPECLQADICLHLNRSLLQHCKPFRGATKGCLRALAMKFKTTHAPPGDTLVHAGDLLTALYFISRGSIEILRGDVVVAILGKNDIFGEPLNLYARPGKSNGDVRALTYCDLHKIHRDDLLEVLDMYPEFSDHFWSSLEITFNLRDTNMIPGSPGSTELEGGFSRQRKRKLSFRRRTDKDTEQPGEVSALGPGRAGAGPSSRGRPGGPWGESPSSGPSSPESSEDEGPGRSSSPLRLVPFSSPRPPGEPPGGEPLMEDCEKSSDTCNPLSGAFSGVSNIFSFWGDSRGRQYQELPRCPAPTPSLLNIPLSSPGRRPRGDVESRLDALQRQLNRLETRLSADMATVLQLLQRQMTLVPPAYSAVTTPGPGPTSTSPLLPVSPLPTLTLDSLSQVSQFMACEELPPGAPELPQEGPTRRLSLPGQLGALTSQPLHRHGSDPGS
rat Glutamate, AMPA Site (AMPA), Gria1 (gene 50592), sequence (P19490 whole entry, looked up): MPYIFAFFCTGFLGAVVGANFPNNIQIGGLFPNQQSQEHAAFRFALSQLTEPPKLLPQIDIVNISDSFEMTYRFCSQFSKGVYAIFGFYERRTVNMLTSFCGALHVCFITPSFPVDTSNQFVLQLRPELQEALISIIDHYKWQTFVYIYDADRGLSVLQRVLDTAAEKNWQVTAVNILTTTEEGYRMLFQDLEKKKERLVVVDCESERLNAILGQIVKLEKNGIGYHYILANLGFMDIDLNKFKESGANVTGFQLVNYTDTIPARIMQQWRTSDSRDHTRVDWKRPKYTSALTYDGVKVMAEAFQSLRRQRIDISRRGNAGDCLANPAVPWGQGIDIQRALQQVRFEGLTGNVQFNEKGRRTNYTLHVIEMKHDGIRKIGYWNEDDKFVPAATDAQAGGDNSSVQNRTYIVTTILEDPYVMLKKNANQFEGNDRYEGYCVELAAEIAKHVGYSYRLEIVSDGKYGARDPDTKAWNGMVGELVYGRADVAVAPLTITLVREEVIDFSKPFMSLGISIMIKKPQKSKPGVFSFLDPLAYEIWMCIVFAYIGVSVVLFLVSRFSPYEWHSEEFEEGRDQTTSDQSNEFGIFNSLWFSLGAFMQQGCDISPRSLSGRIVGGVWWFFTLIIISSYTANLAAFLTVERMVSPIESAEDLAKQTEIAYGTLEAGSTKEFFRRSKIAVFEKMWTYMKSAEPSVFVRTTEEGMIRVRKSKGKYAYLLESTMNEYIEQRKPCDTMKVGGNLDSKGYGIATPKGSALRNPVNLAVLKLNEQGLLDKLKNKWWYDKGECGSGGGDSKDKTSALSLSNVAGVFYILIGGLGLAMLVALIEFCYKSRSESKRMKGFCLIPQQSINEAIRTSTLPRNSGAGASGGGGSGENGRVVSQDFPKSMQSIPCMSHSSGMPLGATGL
human Androgen Receptor (AR), AR (gene 367), sequence (P10275 whole entry, looked up): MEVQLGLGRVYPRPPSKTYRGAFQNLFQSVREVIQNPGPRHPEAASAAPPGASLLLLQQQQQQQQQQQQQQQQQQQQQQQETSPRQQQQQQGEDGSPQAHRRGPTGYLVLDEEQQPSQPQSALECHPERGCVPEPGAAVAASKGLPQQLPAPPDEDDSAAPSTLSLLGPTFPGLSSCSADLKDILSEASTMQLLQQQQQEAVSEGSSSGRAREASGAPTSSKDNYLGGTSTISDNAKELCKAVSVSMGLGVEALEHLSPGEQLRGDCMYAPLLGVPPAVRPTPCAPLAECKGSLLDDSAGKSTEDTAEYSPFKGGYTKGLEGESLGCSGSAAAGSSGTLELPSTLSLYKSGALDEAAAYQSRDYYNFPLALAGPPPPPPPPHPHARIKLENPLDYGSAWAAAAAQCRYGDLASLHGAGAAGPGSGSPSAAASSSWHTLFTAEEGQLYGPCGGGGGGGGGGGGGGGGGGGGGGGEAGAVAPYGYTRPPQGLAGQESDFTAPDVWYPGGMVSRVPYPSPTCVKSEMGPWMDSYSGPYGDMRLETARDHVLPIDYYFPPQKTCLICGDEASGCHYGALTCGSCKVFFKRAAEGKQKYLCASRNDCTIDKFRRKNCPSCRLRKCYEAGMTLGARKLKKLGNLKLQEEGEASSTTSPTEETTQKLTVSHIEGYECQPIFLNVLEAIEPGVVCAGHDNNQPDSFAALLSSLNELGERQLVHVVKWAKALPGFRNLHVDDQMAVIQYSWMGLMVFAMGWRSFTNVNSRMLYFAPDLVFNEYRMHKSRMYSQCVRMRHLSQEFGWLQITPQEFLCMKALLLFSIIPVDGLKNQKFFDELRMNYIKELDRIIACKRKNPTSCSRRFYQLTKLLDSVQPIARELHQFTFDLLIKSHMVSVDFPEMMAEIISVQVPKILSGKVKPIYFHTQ
human Serotonin, 5-Hydroxytryptamine Receptor 3 (5HT3), HTR3A (gene 3359), sequence (P46098 whole entry, looked up): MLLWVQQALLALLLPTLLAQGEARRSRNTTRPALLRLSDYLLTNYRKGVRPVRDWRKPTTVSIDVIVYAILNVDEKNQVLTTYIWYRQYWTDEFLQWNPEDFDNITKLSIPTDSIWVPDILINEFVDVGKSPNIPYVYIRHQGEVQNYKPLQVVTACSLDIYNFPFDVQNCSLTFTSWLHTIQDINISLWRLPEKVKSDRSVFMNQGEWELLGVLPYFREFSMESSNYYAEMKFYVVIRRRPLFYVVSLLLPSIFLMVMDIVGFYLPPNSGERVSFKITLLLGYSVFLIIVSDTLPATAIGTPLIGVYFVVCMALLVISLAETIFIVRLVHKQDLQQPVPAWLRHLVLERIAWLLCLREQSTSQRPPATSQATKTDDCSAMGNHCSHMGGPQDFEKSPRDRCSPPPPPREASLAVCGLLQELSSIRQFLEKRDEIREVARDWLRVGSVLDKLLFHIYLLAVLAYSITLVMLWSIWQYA
rat Thyrotropin Releasing Hormone Receptor (TRH), Trhr (gene 25570), sequence (Q01717 whole entry, looked up): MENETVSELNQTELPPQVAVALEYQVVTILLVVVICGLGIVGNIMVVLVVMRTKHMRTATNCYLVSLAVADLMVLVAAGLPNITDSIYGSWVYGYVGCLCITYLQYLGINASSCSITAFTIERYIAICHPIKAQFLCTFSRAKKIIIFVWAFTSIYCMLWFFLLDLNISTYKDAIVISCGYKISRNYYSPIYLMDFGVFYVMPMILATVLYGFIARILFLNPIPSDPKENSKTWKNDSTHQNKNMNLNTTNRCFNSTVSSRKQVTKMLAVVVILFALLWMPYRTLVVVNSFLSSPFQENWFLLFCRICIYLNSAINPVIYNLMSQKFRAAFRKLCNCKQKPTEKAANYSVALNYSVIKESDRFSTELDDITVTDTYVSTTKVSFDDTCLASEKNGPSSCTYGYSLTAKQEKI
rat Oxytocin Receptor (OXT), Oxtr (gene 25342), sequence (P70536 whole entry, looked up): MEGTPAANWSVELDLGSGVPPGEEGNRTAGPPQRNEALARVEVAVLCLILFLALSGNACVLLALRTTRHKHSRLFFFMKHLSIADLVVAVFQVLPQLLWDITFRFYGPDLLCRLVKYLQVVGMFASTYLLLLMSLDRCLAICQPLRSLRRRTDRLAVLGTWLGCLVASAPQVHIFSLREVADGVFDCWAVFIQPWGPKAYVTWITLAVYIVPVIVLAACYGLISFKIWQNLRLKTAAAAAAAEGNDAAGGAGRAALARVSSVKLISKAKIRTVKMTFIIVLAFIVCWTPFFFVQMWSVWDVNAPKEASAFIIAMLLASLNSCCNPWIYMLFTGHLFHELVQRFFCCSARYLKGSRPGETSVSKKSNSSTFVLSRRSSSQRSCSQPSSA
rat Gamma-Aminobutyric Acid Type A Receptor, Non-Selective (GABAR-NonSelective), Gabra1 (gene 29705), sequence (P62813 whole entry, looked up): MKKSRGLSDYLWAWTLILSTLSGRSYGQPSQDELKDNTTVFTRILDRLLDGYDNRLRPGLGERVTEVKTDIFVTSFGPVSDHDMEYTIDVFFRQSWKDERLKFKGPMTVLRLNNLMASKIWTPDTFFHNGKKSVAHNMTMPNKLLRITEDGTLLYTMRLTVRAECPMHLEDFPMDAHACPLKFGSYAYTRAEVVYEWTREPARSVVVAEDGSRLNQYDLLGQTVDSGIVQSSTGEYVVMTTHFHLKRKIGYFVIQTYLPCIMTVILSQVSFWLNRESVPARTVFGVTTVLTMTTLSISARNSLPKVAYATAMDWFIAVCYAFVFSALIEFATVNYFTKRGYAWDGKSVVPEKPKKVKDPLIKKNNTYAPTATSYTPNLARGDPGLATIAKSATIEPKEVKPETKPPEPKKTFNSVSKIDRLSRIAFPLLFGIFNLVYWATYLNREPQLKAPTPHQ

In the case of `CC1(C)CON(Cc2ccccc2Cl)C1=O`, the molecule was classed as inactive in experiment [1].

On to `CN=C=S`, for which the result in experiment [2], in [3] and in [4] was inactive.

As for `CC1(C)CCC(=Cc2ccc(Cl)cc2)C1(O)Cn1cncn1` (configuration not stated), in experiment [5], the result was inactive. For the same molecule, the half-maximal activity concentration (AC50) in experiment [6] was 0.955 µM (active).

Turning to `COC(=O)c1c(C(F)F)nc(C(F)(F)F)c(C2=NCCS2)c1CC(C)C`, the outcome in experiment [7] and in experiment [4] was inactive. Also, the AC50 in experiment [1] is 25 µM (active).

As to `Nc1cnn(-c2ccccc2)c(=O)c1Cl`, the result in experiment [1] was inactive.

Regarding `CCNC(=O)NC(=O)C(C#N)=NOC`, the call in [2] and in [1] was inactive.

As to `CC(C)C1(C)N=C(c2ncccc2C(=O)O)NC1=O` (configuration not stated), in experiment [1], the outcome was inactive.

On to `C=C(C)CN(CC)c1c([N+](=O)[O-])cc(C(F)(F)F)cc1[N+](=O)[O-]`, for which, in experiment [2], the molecule was called inactive.

Consider `Cc1c(COC(=O)[C@@H]2[C@H](/C=C(\Cl)C(F)(F)F)C2(C)C)cccc1-c1ccccc1`, for which the molecule was called inactive in [5] and in [4].

In the case of `CCN(CC)C(=O)C(C)Oc1cccc2ccccc12` (configuration not stated), in experiment [1], the AC50 was 42.2 µM (active) and the molecule was classed as inactive. For the same molecule, in experiment [4], the AC50 is 1.11 µM (active).

On to `CS(=O)(=O)c1cc(C(F)(F)F)ccc1C(=O)c1cnoc1C1CC1`, for which the result in experiment [5] was inactive.

Turning to `Nc1c(Cl)c(Cl)nc(C(=O)O)c1Cl`, in experiment [1], the result was inactive.

Consider `CCOP(=S)(OCC)Oc1nc(Cl)n(C(C)C)n1`, for which the call in [1] and in experiment [4] was inactive.

Consider `CCCCC(O)(Cn1cncn1)c1ccc(Cl)cc1Cl` (configuration not stated), for which the molecule was classed as inactive in experiment [1] and in experiment [4]. The AC50 in experiment [6] was 18 µM (active); in experiment [8], 13.4 µM (active).

As for `CC1(C)C(C(=O)OC(C#N)c2cccc(Oc3ccccc3)c2)C1(C)C` (configuration not stated), the result in experiment [5] and in [4] was inactive.

On to `COC(=O)NS(=O)(=O)c1ccc(N)cc1`, for which, in experiment [7], the molecule was classed as inactive.

As to `CCOC(=O)C(C)OC(=O)c1cc(Oc2ccc(C(F)(F)F)cc2Cl)ccc1[N+](=O)[O-]` (configuration not stated), the result in experiment [1] was inactive. The AC50 in experiment [4] was 8.41 µM (active).

Turning to `O=P(O)(O)CCCl`, the call in experiment [9] was inactive.

As to `CCOc1nc(F)cc2nc(S(=O)(=O)Nc3c(Cl)cccc3Cl)nn12`, in experiment [1], the outcome was inactive.

For `CC(C)N1C(=O)c2ccccc2NS1(=O)=O`, the outcome in experiment [3] was inactive.

`Cc1cnc(C2=NC(C)(C(C)C)C(=O)N2)c(C(=O)O)c1` (configuration not stated): in experiment [1], the result was inactive.

`CC(C)NC(=O)N1CC(=O)N(c2cc(Cl)cc(Cl)c2)C1=O`: the molecule was called inactive in [9]. In addition, the AC50 in experiment [4] was 8.8 µM (active).

Turning to `COP(=S)(OC)SCn1nnc2ccccc2c1=O`, the AC50 in [6] is 10.9 µM (active).

With `CCCCC(C#N)(Cn1cncn1)c1ccc(Cl)cc1` (configuration not stated), the molecule was classed as inactive in [8].

`CCCN(CC)CC1COC2(CCC(C(C)(C)C)CC2)O1` (configuration not stated): in experiment [8], the AC50 was 5.15 µM (active).

Take `CO/N=C(/C1=NOCCO1)c1ccccc1Oc1ncnc(Oc2ccccc2Cl)c1F`: the molecule was called inactive in experiment [10].
